NPC1 promoter act = activates the NPC1 promoter; 2.4% of 320,000 active; Huh7 NPC1 promoter luciferase reporter, 24 h; Potency, µM (titrated, usually from 9.22 µM), inactives show top-dose activation, actives largely listed as activators; also: % of control where 0% means no effect; nearly all actives have a fitted effect of over 60% in size
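Luminescence read-out of NPC1 promoter-driven luciferase in stably transfected Huh7 cells; compounds delivered in DMSO and left 24 h at 37C, 5% CO2, qHTS titration format.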
p53 reactivation = mutant p53 re-activation in reporter cells; 0.063% of 320,000 active; Potency, µM (top dose mostly 92.2 µM), without a hit: top-dose activity change, positive = activation, usual class: activators; H1299 p53-A138V BP100-luciferase reporter, luminescence, 24 h; also: % of control where 0% means no effect; nearly all actives have a fitted effect of over 45% in size
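p53-null H1299 cells stably carrying temperature-sensitive p53-A138V and a BP100-luciferase reporter were pinned with compounds (4-point, 1:5 series) and held 24 hrs at 37 deg C. Luminescence was read 10 min after detection reagent.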
FLuc modulator = firefly luciferase modulation, counter-screen for miR-21 project | P08659 | purified FLuc, Km substrates, luminescence inhibition | Potency, µM (highest dose often 57.5 µM), for the others: top-dose activity change, negative = inhibition, hits mostly inhibitors | 6.9% of 360,000 active | AID 588342;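 also: plate controls were vehicle for no effect and reference inhibitor for full effect; nearly all actives have a fitted effect of over 55% in size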
Target sequence (P08659 whole entry, looked up): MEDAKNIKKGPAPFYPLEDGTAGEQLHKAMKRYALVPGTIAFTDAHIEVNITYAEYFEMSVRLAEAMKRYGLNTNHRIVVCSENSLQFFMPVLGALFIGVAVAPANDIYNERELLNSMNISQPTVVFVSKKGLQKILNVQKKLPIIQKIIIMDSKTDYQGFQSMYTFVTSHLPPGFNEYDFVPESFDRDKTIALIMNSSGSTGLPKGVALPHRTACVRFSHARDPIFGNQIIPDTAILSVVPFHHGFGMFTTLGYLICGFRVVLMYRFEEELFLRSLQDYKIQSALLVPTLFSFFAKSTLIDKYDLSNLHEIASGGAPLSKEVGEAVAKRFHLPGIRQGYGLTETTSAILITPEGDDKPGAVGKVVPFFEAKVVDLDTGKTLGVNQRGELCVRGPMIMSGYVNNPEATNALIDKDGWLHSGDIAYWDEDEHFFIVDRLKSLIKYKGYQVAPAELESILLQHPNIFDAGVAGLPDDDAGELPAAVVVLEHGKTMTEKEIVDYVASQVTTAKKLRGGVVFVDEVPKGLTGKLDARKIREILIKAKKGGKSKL
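Purified P. pyralis luciferase (10nM final) with 10uM D-luciferin and 10uM ATP (Km levels) in 50mM Tris acetate pH 7.5, 10mM Mg acetate, 0.01% Tween-20, 0.05% BSA; qHTS 6-point titration, ~60 µM downward; luminescence read.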
Rab9 promoter act = activators of Rab9 promoter | Potency, µM (series often up to 9.22 µM), inactives show at the highest dose activation, negative = inhibition, usual class: activators | Huh7 Rab9 promoter-luciferase reporter, luminescence, 24 h | 2.8% of 320,000 active | AID 485297; also: % of control where 0% means no effect; nearly all actives have a fitted effect of over 60% in size
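Quantitative HTS format; Huh7 Rab9-luciferase reporter cells (1500/well) receive compound 2 h post-plating, incubate 24 h at 37 °C, then get luciferase reagent for 10 min before luminescence reading.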
SMN2 splice enh = increases expression of the SMN2 splice variant. 2.8% of 210,000 active. AID 1458. Potency, µM (titrated, usually from 46.1 µM), for inactives: at the top dose activity change, positive = activation, actives largely listed as activators. HEK293 SMN2-luciferase splicing reporter, luminescence, 30-36 h; also: % of control where 0% means no effect; nearly all actives have a fitted effect of over 55% in size
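HEK293 cells carry an SMN2 […]–luciferase reporter in which exon 7 inclusion puts luciferase in frame. Cells were plated 10-12 h before compound addition, then incubated 30-36 h at 37C. ONE-Glo luminescence was read; sodium butyrate at 4.5 mM final served as control.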
ELG1 genotoxic = genotoxicity induction in ELG1-luciferase HEK293T cells | HEK293T ELG1-luciferase reporter, luminescence, 16 h | Potency, µM (highest dose often 46 µM), for inactives: at the top dose activity change, positive = activation, hits mostly activators | 1.3% of 330,000 active; also: % of control where 0% means no effect; nearly all actives have a fitted effect of over 60% in size
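Luminescence read-out: rising ELG1-luciferase signal, reflecting elevated ELG1 protein under genetic stress, flags genotoxic compounds. Cells were treated for 16 hr at 37 °C before ONE-Glo detection.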
The depositor's hits bear a star; ? = inconclusive; · = no result shown. In the library only some 7.3% were active in any assay of this set; here they are far more common. Calls follow the shape of the dose curve; as a rule, active = well fitted curve in the direction sought with a large enough effect; inconclusive = small, poorly fitted or top-dose-only effect, or another doubt; inactive = no such curve, though single readings can be large; an effect the other way counts as inactive or inconclusive. Potency is read from the fitted curve at half-maximal effect.

SMILES | NPC1 promoter act | p53 reactivation | FLuc modulator | Rab9 promoter act | SMN2 splice enh | ELG1 genotoxic
Cc1noc(NS(=O)(=O)c2ccc(N/C=C\C(=O)c3cccs3)cc2)c1C | -5% | 1% | 17µM* | -6% | -2% | 4%
Cc1nc2ccc(C(=O)OCc3nnc(-c4ccccc4)o3)cc2nc1C | -2% | · | -15% | 1% | · | -1%
COc1ccc(CCNc2ncnc3onc(C)c23)c(OC)c1 | · | · | 0% | · | · | ·
CC(C)(C)n1ncc2c(=O)n(Cc3ccc(Cl)c(SC(F)(F)F)c3)cnc21 | · | · | -1% | · | · | ·
COc1ccccc1N/N=C1\COC(C)(C)CC1=O | 23% | 23% | ? | 29% | · | ?
O=C(NC(C(=O)c1ccccc1)N1CCOCC1)c1cccs1 (stereo not drawn) | 29% | ? | 1% | 24% | ? | 14%
CC(C)(C)c1ccc(C(=O)Nc2cccc(C(=O)N3CCOCC3)c2)cc1 | 1.3µM* | 2% | 0.54µM* | 0.89µM* | · | ?
CC1(C)Cc2c(sc(NC(=O)c3ccc4ncsc4c3)c2C(N)=O)C(C)(C)N1 | ? | ? | ? | ? | ? | 16µM*
CCOc1cc(/C=C(\C#N)C(=O)Nc2ccccn2)ccc1O | -7% | 18% | 17µM* | 1% | · | 9%
Nc1c(C(=O)c2ccccc2)oc2ccc(Br)cc12 | 3.2µM* | ? | 3µM* | 3.5µM* | 16µM* | 4.6µM*
CC(C)NC(=O)CSc1ncccc1-c1nc2ccccc2[nH]1 | -1% | · | ? | 7% | · | 9%
O=C(c1cnccn1)N1CCC2(CC1)CN(c1ccncc1)C2 | · | · | · | · | -11% | ·
CCCCOc1ccc(-n2nc(C)cc2C)nn1 | ? | ? | 17µM* | ? | -13% | 18%
CCCn1c(-c2ccc(OC)cc2)nc2ccccc21 | -2% | 16% | ? | -5% | -6% | -2%
Nc1ccc(-c2nc3ccc(N)cc3s2)cc1 | ? | -3% | 0.27µM* | ? | · | ?
CCCCN(CCCC)CC(O)Cn1cc(/C=C/C(=O)c2ccccc2)c2ccccc21 (stereo not drawn) | · | · | -3% | · | 1% | ·
CCCCOC(=O)c1ccc(NC(C)=O)cc1 | 19% | ? | ? | 1% | 15% | 3%
C=CCOc1ccc(/C=C2\SC(=S)N(C(C(=O)O)c3ccccc3)C2=O)cc1 (stereo not drawn) | 0% | 0% | 21µM* | -3% | · | -3%
O=C(COc1ccccc1N1C(=O)c2ccccc2C1=O)c1ccc(Cl)cc1 | 13% | 10% | 4% | 15% | 22% | 18µM*
Nc1nc2sc3c(c2cc1C(=O)NCC(=O)O)CCCC3 | 0% | -10% | 0.95µM* | -16% | · | -3%
CCCn1c(-c2ccc(F)cc2)nc2c(NCCCN(CCO)CCO)nc(C)nc21 | · | · | · | · | 7% | ·
COc1cccc(C(=O)Nc2nnc(C(C)C)s2)c1 | 3.5µM* | ? | 3.4µM* | 1µM* | 2.5µM* | 3.7µM*
CCOc1ccc(NC(=O)Cn2nnc(C(=O)OC)c2C(=O)OC)cc1 | · | · | -5% | · | 0% | ·
CCOC(=O)Cn1c(O)c(N=NC(=O)OC)c2ccccc21 | 2% | 1% | 3% | 3% | · | 0%
NC(=S)N/N=C1\CC(c2ccc3c(c2)OCCO3)Oc2ccc(F)cc21 (stereo not drawn) | -3% | 5% | ? | -1% | · | -6%
SMILES | NPC1 promoter act | p53 reactivation | FLuc modulator | Rab9 promoter act | SMN2 splice enh | ELG1 genotoxic
S=C(N/N=C/c1ccccc1)N1CCOCC1 | 12% | 24% | 24µM* | -4% | 1% | 2%
C=Cc1ccccc1C=C | · | · | · | · | -8% | ·
O=C(Cn1nc(-c2ccccc2)nc(Cc2ccccc2)c1=O)Nc1ccccc1 | · | · | -5% | · | · | ·
CCc1nc2ccc(C(=O)O)cc2nc1CC | ? | 10% | 24µM* | ? | -27% | ?
CCOC(=O)C(C)N1C(=O)S/C(=C/c2cc(C)n(-c3ccccn3)c2C)C1=O (stereo not drawn) | 2.5µM* | 24% | 8.5µM* | 2.2µM* | 29% | ?
C(=C(c1ccccc1)c1ccccc1)c1ccccn1 | -3% | 7% | 1% | 2% | · | 3%
Cc1cccc(NC(=O)CSc2nnc3[nH]c(=O)cc(-c4ccccc4)n23)c1C | · | · | 3µM* | · | · | ·
